Data on 35 compounds can be found in ChEMBL document CHEMBL3433997, “St. Jude Leishmania screening dataset” (2016).

Each structure is given as a SMILES string.

Common to all, as to assay type: functional
In test [1] the target is Solute carrier family 2, facilitated glucose transporter member 1 (Homo sapiens) (UniProt P11166). The test can be described thus: ST_JUDE_LEISH: Cytotoxicity at 2uM final concentration against transgenic Leishmania Mexicana promastigotes LmGLUT1 that are glucose transport deficient and complemented with the human glucose transporter GLUT1. Activity is measured by DNA content using SYBR green in vitro.
Solute carrier family 2, facilitated glucose transporter member 1 (Homo sapiens), sequence (P11166 whole entry): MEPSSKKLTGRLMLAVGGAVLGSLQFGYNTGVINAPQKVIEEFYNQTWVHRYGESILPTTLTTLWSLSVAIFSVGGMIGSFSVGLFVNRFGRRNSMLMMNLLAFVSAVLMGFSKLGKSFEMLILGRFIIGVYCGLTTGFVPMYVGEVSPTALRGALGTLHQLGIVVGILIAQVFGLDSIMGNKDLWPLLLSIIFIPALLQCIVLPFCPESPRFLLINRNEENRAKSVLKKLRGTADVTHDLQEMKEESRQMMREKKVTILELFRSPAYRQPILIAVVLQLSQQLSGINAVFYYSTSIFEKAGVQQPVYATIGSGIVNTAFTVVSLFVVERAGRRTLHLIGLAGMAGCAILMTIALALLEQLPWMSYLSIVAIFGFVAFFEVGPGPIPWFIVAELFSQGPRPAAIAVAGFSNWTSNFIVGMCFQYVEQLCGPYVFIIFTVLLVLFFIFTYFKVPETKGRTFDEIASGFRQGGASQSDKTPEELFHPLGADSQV

Test [2] has as its target Hexose transporter 1 (Plasmodium falciparum) (UniProt O97467). In words: ST_JUDE_LEISH: Cytotoxicity at 2uM final concentration against transgenic Leishmania Mexicana promastigotes LmPfHT that are glucose transport deficient and complemented with the Plasmodium falciparum hexose transporter. Activity is measured by DNA content using SYBR green in vitro.
Test [3] deals with Glucose transporter (Leishmania mexicana) (UniProt O61059). In words: ST_JUDE_LEISH: Cytotoxicity at 2uM final concentration against transgenic Leishmania Mexicana promastigotes LmGT2 that are glucose transport deficient and complemented with the L. Mexicana glucose transporter 2. Activity is measured by DNA content using SYBR green in vitro.

As for `CC(=O)Nc1nc(N)c2c(ccc3c2ccn3CC(C)C)n1`, the inhibition (as a rule, the drop in the measured response relative to a control, in per cent) in test [1] is -2.54%; in test [2] it was -0.46%; in test [3], -0.95%.

Take `CCCNc1nc(Nc2ccccc2C)nc2ccccc12`: the inhibition worked out at 38.1% in test [1], 33.5% in test [2] and 13.8% in test [3].

For the compound `COc1ccc(NCc2cccc(-c3cccc(CNCCc4ccccc4)c3)c2)cc1`, the inhibition is 0% in test [1], 0.51% in test [2] and -1.32% in test [3].

For `O=[N+]([O-])c1ccc(/C=N/Nc2cc(-c3ccccc3)nc3ccccc23)o1`, the inhibition in test [1] came to 9.16%; in test [2] it was 7.41%; in test [3] it was 5.71%.

For `CCc1sc(-c2cc(Cl)ccc2OC)nc1C(=O)NCCN1CCCCC1`, the inhibition in test [1] came out at 4.48%; in test [2] it was 4.06%; in test [3] it was 4.96%.

Consider `Cc1ccc(O)cc1Nc1ccnc2cc(-c3cccc(CNCCS(C)(=O)=O)c3)ccc12`, for which the inhibition is 1.09% in test [1], 0.12% in test [2] and -3.77% in test [3].

With `COc1ccc(-c2ccc(NC(=O)c3ccc(C#N)cc3)cc2)cc1CN1CCNCC1`, the inhibition in test [1] stood at 10.9%; in test [2], 7.81%; in test [3], 5.48%.

As for `CCOc1ccc(C2CCN(CCCCNC(=O)c3ccc(NC(=O)c4ccc(Cl)cc4)cc3)CC2)c(OCC)c1`, the inhibition in test [1] worked out at 4.52%; in test [2] it was 3.34%; in test [3], 2.91%.

For `O=C(NC(=S)Nc1cc(C(F)(F)F)cc(C(F)(F)F)c1)c1ccc(Cl)cc1`, the inhibition was 0.72% in test [1], -0.34% in test [2] and -0.06% in test [3].

Take `O=C(NCCCN(Cc1ccc(F)cc1)c1ccccn1)C(c1cc2ccccc2o1)N1CCN(C(c2ccccc2)c2ccccc2)CC1` (stereo not given): the results for the inhibition in test [1], in test [2] and in test [3] were 3.35%, 3.69% and 1.89%, respectively.

As to `COc1ccc(-c2nc(NC(=O)CSc3ccc([N+](=O)[O-])cc3)sc2C)cc1`, the inhibition in test [1] is 0.33%; in test [2], -0.37%; in test [3], -1.33%.

As for `CC1(C)NC(N)=NC(=N)N1OCc1cccs1`, the inhibition stood at 10.6% in test [1], 7.52% in test [2] and 7.36% in test [3].

`O=C(/C=C/c1ccc(Cl)c(Cl)c1)N1CCC(CN2CCC(c3c[nH]c4cnccc34)CC2)CC1`: the inhibition in test [1] was found to be 4.52%; in test [2], 3.14%; in test [3], 4.67%.

For the compound `COc1ccc2nc3cc(Cl)ccc3c(Nc3ccc(C(=O)O)cc3)c2c1`, the results for the inhibition in test [1], in test [2] and in test [3] were 5.95%, -1.31% and 0.06%, respectively.

On to `COc1ccc(C2CC(=O)C3=C(C2)NC(C)=C(C(=O)OC(C)C)C3c2ccccc2F)cc1OC` (stereo not given), for which the inhibition in test [1] amounted to 13.6%; in test [2], 2.16%; in test [3] it was 1.65%.

In the case of `O=S(=O)(NCCN1CCCC1)c1ccc(-c2cccc(CNCCc3cccs3)c2)s1`, the inhibition in test [1] turned out to be 0.02%; in test [2], 2.28%; in test [3], 3.42%.

Regarding `O=C(Nc1cccc(CN2CCCN(Cc3ccc(O)cc3)CC2)c1)c1cc2ccccc2s1`, the inhibition was -1.48% in test [1], 1.71% in test [2] and -2.92% in test [3].

For `CCOC(=O)c1cc(C(=O)NCCCCN2CCC(c3ccc4c(c3OC)CCCC4)CC2)ccc1-c1ccc(C(F)(F)F)cc1`, the inhibition in test [1] was -2.37%; in test [2], 4.37%; in test [3], 1.36%.

Regarding `Cc1cc(CNCCCCCCCNCc2ccc(Cl)cc2)ccc1O`, the inhibition in test [1] stood at 0.64%; in test [2], 3.98%; in test [3] it was 0.81%.

For `COc1ccc2nc(C)cc(NC3Cc4ccccc4C3)c2c1`, the inhibition in test [1] was 7.7%; in test [2], 5.19%; in test [3], 0.76%.

With `COc1cc(OC)cc(C(=O)Nc2nc(-c3ccc(NC(=O)c4ccccc4)cc3)cs2)c1`, the inhibition was 16.3% in test [1], 9.26% in test [2] and 5.46% in test [3].

With `CCCN(CCCCCCN(CCC)CCc1ccc(O)c(O)c1)CCc1ccc(O)cc1`, the inhibition in test [1] stood at 9.55%; in test [2], 12%; in test [3], 10.8%.

In the case of `C=CCn1c(Sc2ccc(C#N)c([N+](=O)[O-])c2)nnc1-c1cc(OC)cc(OC)c1`, the figures for the inhibition in test [1], in test [2] and in test [3] were 12.5%, 13.4% and 10.9%, respectively.

`COc1cccc(-c2cnc(N)c(-c3nc4cc(Cl)c(F)cc4[nH]3)c2)c1`: the inhibition in test [1] was 15.6%; in test [2], 14.7%; in test [3], 8.86%.

As for `O=C(/C=C/c1ccc(Cl)c(Cl)c1)N1CCC(CCCN2CCC(c3c[nH]c4ccc(O)cc34)CC2)CC1`, the values for the inhibition in test [1], in test [2] and in test [3] were 25.3%, 17.4% and 14%, respectively.

On to `CC(CNc1nc(NCC(c2ccccc2)c2ccccc2)c2nc[nH]c2n1)c1ccccc1` (stereo not given), for which the inhibition in test [1] amounted to 3.92%; in test [2], 5%; in test [3] it was 3.73%.

For the compound `NC1CCN(Cc2ccc(-c3ccc(-c4nc5ccccc5[nH]4)s3)cc2)C1` (stereo not given), the inhibition came out at 3.97% in test [1], 1.77% in test [2] and 3.21% in test [3].

Consider `Cc1cccc2nc(-c3ccc(-c4ccc(NC(=O)Nc5ccsc5)cc4)cc3)[nH]c12`, for which the inhibition is 0.7% in test [1], -0.26% in test [2] and -0.35% in test [3].

Turning to `CC(CN(C)C)C(=O)Nc1ccc(-c2ccc(-c3nc4cc(C(F)(F)F)ccc4[nH]3)cc2)cc1` (stereo not given), the figures for the inhibition in test [1], in test [2] and in test [3] were 12.9%, 11.6% and 9.66%, respectively.

Turning to `COc1ccc(CNCc2ccc(F)cc2)cc1-c1ccc(S(=O)(=O)NCCN2CCCC2)cc1`, the inhibition in test [1] was 7.44%; in test [2], 6.73%; in test [3] it was 5.24%.

As for `O=C(Nc1cccc(-c2ccc(-c3nc4cc(C(F)(F)F)ccc4[nH]3)s2)c1)c1cccnc1`, the results for the inhibition in test [1], in test [2] and in test [3] were 4.93%, 4.73% and 4.16%, respectively.

With `COc1ccc(CCN(C)CCOc2ccc(NC(=O)COc3ccc4sc5ccccc5c(=O)c4c3)cc2)cc1OC`, the inhibition was 3.46% in test [1], 4.33% in test [2] and 1.11% in test [3].

Turning to `Cc1cc(C2CCN(CCCCNC(=O)c3ccc(-c4ccc(C(F)(F)F)cc4)cc3)CC2)c(C)cc1OCCOC1CCCCO1` (stereo not given), the inhibition in test [1] is 1.45%; in test [2] it was -0.6%; in test [3], 2.21%.

In the case of `COc1ccc2ncc(C#N)c(CCN3CCC(NCc4ccc5c(c4)OCCO5)CC3)c2c1`, the inhibition in test [1] was determined as 48.5%; in test [2], 64.6%; in test [3], 83.2%.

For the compound `CC(C)c1ccc(NC(=O)c2ccc(CN3CCCN(Cc4cccc(O)c4)CC3)cc2)cc1`, the inhibition stood at 2.95% in test [1], 4.76% in test [2] and 5.15% in test [3].
